This passage reports binding signal results from publication PMC7862700, “An all-to-all approach to the identification of sequence-specific readers for epigenetic DNA modifications on cytosine”.

Holding throughout (assay): DAPPL (digital affinity profiling via proximity ligation, sequencing); 10 mM Tris-HCl pH 7.5, 50 mM NaCl, 1 mM DTT, 4% glycerol, room temperature, 30 min; GST-TFs on glutathione beads, 16-mer random dsDNA library, 0.1% formaldehyde crosslink after washing; high values mean tight binding
Common to all, as to conditions: protein: recombinant; tags: N-terminal GST; dsDNA, one strand shown

One experiment addresses T1, FLI1 (Homo sapiens, UniProt Q01543 1-452).
T1 sequence: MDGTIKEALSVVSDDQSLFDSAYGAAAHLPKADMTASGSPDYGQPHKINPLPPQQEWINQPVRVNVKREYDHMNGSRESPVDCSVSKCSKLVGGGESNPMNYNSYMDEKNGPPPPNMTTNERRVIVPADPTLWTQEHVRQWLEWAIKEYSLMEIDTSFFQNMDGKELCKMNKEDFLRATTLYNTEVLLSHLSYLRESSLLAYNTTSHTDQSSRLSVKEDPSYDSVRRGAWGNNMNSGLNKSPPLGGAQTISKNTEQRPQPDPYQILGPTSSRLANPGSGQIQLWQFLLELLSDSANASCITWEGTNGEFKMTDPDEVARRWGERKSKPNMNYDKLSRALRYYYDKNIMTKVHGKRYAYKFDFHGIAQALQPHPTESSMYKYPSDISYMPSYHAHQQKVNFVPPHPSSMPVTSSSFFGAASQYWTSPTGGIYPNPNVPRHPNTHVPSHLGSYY
In short, it runs like this: (§1)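 Pools of DNA-barcoded human transcription factors, expressed in yeast as GST fusions on glutathione beads and combined with a tag-only sample, were incubated with 200 nmole of a 16-mer random double-stranded DNA library. Incubation took 30 min at room temperature in Tris/NaCl/DTT/glycerol buffer and was followed by washing, 0.1% formaldehyde crosslinking, proximity ligation (BsaI/T4 ligase, 1 h, 37 °C), PCR amplification and sequencing on an Illumina NextSeq500. Binding signal is the ratio of a hexamer's read frequency for a factor to its frequency for the tag-only sample.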

The target in another experiment is T2, ELK1 (Homo sapiens, UniProt P19419 1-428).
T2 sequence: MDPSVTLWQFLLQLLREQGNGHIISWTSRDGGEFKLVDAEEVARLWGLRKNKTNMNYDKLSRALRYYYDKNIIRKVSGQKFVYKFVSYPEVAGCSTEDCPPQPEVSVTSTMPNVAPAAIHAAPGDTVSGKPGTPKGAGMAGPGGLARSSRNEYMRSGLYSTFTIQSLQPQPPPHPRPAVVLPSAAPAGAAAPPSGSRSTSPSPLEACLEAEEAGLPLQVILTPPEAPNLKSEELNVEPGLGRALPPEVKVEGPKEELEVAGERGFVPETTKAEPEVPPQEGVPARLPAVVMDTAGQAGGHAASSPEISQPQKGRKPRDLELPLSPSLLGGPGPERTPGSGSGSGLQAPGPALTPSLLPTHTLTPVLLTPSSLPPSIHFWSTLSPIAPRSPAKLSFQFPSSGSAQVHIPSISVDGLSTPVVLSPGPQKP
In short, it runs like this: as §1

The next experiment deals with T3, GABPA (Homo sapiens, UniProt Q06546 1-454).
T3 sequence: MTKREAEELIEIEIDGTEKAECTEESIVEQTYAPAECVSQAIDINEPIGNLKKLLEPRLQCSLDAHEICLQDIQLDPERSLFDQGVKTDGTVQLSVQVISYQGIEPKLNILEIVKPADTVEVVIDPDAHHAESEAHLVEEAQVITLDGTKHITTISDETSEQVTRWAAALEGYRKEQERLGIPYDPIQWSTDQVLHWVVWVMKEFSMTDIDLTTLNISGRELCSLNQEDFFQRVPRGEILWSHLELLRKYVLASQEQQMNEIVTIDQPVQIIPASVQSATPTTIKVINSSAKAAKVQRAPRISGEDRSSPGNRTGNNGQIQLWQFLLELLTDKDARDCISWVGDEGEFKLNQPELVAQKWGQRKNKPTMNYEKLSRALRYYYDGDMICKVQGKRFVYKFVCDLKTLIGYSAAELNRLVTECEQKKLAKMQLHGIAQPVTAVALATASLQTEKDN
In short, it runs like this:
as §1

The target of the next experiment is T4, ERG (Homo sapiens, UniProt P11308 1-479).
T4 sequence: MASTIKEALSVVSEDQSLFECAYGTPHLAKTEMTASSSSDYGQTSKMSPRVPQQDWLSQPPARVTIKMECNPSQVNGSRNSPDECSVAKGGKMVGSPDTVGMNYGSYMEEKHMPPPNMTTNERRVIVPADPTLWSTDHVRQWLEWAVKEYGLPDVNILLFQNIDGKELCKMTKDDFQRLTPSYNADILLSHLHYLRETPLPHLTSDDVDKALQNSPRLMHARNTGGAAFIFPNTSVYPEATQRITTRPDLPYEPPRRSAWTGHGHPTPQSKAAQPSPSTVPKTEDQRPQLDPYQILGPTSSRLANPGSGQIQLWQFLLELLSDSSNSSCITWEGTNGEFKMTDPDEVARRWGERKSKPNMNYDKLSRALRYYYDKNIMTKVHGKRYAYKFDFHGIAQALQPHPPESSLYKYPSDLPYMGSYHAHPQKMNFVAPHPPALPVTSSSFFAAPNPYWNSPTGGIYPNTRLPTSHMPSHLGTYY
In short, it runs like this:
as §1

In a further experiment the target is ELF1 (Homo sapiens, UniProt P32519 1-619). In short, it runs like this:
as §1

For a further experiment, the target named is T5, EHF (Homo sapiens, UniProt Q9NZC4 1-300).
T5 sequence: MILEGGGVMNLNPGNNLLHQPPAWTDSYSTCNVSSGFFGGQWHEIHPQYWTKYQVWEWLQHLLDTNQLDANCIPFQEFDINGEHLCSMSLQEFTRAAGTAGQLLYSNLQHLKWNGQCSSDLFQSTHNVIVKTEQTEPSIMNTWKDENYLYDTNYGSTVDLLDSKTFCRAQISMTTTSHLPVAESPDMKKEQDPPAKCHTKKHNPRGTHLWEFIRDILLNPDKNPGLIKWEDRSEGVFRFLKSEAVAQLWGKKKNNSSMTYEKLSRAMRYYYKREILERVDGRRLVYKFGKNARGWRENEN
In short, it runs like this: as §1

The next experiment deals with SPI1 (Homo sapiens, UniProt P17947 1-270). In short, it runs like this: as §1
The target in a further experiment is SPIB (Homo sapiens, UniProt Q01892 1-262). In short, it runs like this:
as §1

The next experiment concerns the target T6, FEV (Homo sapiens, UniProt Q99581 1-238).
T6 sequence: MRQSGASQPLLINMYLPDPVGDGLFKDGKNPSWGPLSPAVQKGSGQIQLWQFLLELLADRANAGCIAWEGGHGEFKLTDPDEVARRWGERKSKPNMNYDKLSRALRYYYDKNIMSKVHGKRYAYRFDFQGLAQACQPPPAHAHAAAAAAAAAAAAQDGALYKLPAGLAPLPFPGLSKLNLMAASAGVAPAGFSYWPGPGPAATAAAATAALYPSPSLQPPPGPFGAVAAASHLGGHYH
The procedure, abridged:
as §1

Another experiment concerns the target ETV5 (Homo sapiens, UniProt P41161 1-510). In short, it runs like this: as §1
A further experiment deals with T7, SPIC (Homo sapiens, UniProt Q8N5J4 1-248).
T7 sequence: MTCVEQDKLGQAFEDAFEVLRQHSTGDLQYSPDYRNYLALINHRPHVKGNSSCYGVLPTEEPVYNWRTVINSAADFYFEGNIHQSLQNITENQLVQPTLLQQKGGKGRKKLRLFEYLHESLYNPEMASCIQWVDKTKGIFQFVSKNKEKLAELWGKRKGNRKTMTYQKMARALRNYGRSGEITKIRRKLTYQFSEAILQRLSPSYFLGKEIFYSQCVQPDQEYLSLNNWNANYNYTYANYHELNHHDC
In short, it runs like this:
as §1

The target of the next experiment is ELF4 (Homo sapiens, UniProt Q99607 1-663). In short, it runs like this:
as §1

For another experiment, the target named is ETV1 (Homo sapiens, UniProt P50549 1-477). The procedure, abridged: as §1
Sequence of ETV1 (P50549 whole entry): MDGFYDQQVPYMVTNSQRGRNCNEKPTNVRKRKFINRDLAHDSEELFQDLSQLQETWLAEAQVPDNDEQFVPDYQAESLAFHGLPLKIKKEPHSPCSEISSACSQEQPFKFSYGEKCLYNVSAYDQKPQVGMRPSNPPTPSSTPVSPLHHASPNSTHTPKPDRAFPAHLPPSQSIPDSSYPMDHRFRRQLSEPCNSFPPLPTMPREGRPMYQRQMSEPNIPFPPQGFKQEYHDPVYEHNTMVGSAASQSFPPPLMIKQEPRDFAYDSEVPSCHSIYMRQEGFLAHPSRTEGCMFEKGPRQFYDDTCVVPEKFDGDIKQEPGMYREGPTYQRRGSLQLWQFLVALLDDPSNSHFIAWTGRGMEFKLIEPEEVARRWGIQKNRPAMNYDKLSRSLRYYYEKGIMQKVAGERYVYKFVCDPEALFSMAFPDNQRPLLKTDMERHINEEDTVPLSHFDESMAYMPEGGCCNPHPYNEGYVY
The next experiment has as its target T8, ERF (Homo sapiens, UniProt P50548 1-548).
T8 sequence: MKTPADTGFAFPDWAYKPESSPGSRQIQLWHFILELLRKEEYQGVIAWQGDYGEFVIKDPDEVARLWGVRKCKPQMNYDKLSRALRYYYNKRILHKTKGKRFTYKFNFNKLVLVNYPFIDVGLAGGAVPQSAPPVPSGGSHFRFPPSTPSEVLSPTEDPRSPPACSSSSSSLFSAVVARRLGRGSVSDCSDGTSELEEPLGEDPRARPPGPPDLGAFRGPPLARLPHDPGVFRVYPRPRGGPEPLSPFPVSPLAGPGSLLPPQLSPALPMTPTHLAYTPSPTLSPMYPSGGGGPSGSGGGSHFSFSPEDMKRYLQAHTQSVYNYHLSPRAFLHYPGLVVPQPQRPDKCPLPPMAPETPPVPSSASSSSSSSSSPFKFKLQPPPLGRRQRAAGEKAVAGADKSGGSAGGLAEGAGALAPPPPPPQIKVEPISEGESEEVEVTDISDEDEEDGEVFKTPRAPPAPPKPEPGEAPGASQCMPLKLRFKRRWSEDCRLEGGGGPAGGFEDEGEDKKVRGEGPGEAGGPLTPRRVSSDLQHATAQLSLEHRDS
In short, it runs like this:
as §1

The next experiment deals with T9, ETV3L (Homo sapiens, UniProt Q6ZN32 1-361).
T9 sequence: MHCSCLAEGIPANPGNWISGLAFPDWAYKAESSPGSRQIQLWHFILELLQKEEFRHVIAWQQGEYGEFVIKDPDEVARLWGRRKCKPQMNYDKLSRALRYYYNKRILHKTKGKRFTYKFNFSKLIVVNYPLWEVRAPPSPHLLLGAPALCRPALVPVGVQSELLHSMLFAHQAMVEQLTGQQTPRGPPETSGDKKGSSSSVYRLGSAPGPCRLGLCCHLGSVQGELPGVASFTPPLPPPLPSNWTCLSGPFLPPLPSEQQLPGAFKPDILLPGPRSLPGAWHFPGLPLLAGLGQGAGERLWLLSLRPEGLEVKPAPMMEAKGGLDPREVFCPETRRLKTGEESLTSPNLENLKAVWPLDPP
In short, it runs like this: as §1

The next experiment concerns the target T10, ETS2 (Homo sapiens, UniProt P15036 1-469).
T10 sequence: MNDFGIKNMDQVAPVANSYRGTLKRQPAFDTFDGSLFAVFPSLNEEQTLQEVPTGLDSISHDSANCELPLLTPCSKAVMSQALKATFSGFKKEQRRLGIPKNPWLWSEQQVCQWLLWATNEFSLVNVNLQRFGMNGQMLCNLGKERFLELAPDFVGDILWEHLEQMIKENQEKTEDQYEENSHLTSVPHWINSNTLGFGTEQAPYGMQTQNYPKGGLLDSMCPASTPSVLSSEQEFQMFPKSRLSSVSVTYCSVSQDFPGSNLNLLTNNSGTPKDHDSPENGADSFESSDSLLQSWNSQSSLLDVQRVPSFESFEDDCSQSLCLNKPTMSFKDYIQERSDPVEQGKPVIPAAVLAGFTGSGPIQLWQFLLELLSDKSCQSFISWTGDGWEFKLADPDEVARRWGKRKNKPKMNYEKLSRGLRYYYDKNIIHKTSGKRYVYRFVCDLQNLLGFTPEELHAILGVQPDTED
The procedure, abridged:
as §1

A further experiment has as its target T11, ELF5 (Homo sapiens, UniProt Q9UKW6-2 1-255).
T11 sequence: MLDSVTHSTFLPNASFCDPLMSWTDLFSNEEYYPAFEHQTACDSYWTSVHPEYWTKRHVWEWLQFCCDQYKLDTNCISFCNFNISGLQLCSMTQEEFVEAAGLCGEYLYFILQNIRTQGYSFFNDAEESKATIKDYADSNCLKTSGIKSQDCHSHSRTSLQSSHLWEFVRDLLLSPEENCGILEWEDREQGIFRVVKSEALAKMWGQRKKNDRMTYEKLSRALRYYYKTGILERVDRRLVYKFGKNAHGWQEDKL
In short, it runs like this:
as §1

Another experiment addresses ETV6 (Homo sapiens, UniProt P41212 1-452). In short, it runs like this: as §1

Sequence of ETV5 (P41161 whole entry): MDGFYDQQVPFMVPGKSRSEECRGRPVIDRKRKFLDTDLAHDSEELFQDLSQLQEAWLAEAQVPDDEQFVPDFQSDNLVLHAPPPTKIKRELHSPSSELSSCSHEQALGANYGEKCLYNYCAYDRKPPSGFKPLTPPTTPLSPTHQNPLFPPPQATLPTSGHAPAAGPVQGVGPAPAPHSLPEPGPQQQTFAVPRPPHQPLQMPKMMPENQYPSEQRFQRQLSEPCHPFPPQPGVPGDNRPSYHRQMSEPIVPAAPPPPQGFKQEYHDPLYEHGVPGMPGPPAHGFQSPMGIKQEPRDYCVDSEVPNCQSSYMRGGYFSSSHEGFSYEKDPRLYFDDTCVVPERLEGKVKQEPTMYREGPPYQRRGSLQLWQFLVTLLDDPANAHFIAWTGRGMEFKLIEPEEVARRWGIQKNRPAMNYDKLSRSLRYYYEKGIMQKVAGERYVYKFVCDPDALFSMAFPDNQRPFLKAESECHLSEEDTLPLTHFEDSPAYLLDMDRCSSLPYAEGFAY
Sequence of ELF4 (Q99607 whole entry): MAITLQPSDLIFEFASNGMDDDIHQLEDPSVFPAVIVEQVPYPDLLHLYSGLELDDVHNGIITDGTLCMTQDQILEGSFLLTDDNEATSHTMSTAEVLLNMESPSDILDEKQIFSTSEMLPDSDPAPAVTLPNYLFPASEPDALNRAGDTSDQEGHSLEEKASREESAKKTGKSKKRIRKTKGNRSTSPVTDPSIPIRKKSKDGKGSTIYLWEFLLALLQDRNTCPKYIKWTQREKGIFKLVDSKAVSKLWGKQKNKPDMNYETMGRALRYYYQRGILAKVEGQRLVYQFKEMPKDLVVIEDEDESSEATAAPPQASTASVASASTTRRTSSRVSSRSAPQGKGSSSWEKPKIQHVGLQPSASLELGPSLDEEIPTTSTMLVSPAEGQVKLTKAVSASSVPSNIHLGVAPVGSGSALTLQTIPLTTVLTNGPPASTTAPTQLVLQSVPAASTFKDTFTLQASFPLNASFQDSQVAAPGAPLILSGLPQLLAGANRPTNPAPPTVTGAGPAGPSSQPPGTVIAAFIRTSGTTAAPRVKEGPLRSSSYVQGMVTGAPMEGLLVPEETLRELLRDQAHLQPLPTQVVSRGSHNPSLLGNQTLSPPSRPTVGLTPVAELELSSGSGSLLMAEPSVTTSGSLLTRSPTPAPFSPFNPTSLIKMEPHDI
Sequence of SPIB (Q01892 whole entry): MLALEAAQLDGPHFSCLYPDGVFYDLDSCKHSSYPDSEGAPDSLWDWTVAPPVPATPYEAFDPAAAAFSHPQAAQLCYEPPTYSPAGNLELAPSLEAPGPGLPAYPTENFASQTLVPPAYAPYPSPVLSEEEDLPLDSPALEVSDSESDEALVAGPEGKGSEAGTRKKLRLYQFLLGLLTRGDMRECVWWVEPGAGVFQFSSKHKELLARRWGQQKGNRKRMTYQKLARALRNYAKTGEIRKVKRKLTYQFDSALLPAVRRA
Sequence of ETV6 (P41212 whole entry): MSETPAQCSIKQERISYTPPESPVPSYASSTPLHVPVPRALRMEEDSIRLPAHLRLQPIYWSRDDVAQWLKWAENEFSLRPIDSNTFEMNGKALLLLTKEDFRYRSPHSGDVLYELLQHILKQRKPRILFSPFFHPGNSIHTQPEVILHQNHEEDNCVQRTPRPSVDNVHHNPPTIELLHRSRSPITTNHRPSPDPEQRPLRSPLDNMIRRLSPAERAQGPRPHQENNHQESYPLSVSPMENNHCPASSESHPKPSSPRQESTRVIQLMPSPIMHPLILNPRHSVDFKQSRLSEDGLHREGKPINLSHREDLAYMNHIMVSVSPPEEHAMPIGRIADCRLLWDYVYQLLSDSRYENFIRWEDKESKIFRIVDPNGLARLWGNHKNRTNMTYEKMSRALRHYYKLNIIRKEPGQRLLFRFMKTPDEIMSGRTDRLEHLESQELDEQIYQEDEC
Sequence of ELF1 (P32519 whole entry): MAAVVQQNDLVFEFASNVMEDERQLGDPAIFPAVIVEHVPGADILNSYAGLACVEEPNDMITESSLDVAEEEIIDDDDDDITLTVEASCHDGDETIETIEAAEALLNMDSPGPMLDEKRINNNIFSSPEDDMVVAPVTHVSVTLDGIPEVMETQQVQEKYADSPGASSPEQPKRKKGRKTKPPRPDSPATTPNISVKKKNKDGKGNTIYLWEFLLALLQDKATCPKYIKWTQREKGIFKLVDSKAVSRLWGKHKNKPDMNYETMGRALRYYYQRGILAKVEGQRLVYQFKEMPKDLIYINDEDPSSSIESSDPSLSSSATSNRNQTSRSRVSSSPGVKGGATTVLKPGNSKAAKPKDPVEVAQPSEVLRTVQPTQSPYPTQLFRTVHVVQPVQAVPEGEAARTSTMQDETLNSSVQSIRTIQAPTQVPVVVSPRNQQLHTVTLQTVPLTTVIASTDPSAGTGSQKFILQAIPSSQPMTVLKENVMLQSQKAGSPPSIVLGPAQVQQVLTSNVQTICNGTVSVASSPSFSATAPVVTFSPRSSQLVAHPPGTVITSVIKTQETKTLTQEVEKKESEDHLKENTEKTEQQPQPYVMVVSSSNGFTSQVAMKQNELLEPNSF

Consider AGTATG, for which the binding signal with FLI1 was 1.05 fold enrichment (6-mer frequency, TF over GST control); with ELK1, 1.01 fold enrichment (6-mer frequency, TF over GST control); in the experiment with GABPA it was 1.03 fold enrichment (6-mer frequency, TF over GST control); with ERG, 1 fold enrichment (6-mer frequency, TF over GST control); in the experiment with ELF1, 1.04 fold enrichment (6-mer frequency, TF over GST control); in the experiment with EHF it was 1.11 fold enrichment (6-mer frequency, TF over GST control). The binding signal with SPI1 was 1.08 fold enrichment (6-mer frequency, TF over GST control); in the experiment with SPIB it was 1.11 fold enrichment (6-mer frequency, TF over GST control); with FEV it was 1.02 fold enrichment (6-mer frequency, TF over GST control); in the experiment with ETV5, 1.02 fold enrichment (6-mer frequency, TF over GST control); in the experiment with SPIC, 1.04 fold enrichment (6-mer frequency, TF over GST control); with ELF4 it was 1.04 fold enrichment (6-mer frequency, TF over GST control). Moreover, the binding signal was 1.02 fold enrichment (6-mer frequency, TF over GST control) with ETV1; 1.02 fold enrichment (6-mer frequency, TF over GST control) in the experiment with ERF; 1.13 fold enrichment (6-mer frequency, TF over GST control) in the experiment with ETV3L; 1.09 fold enrichment (6-mer frequency, TF over GST control) in the experiment with ETS2; 1.06 fold enrichment (6-mer frequency, TF over GST control) with ELF5; 1 fold enrichment (6-mer frequency, TF over GST control) with ETV6.
